{"source": "the supplement of paper PMC11060735", "note": "Several values for one entry are separate records, joined by “and”; a condition that tells them apart may be missing. Identical values can stand only once. Counter-ions that a name gives are not always drawn. ± gives the standard deviation of the averaged measurements. In all, about 1,800 compounds were measured (“GFP- (p16Ink4a-) cell count relative to negative-control wells”: median about 0.99, lowest 2% from about 0.5 on). For the sample, the lowest values were picked, then their nearest neighbours and some compounds at random."}
{"system": "mouse p16Ink4a+/- lung fibroblasts (INKBRITE, bleomycin-injured)", "assay": "GFP- (p16Ink4a-) cell count relative to negative-control wells (fold of vehicle); higher = more p16Ink4a- cells surviving", "conditions": "1 µM; 3 days"}
{"smiles": "C[N+](C)(C)CC(O)CC(=O)O", "note": "(stereo not drawn) [Carnitine Hydrochloride, Carnitine (dl) Hydrochloride]", "GFP-": 1.1}
{"smiles": "Cc1c(OCC(F)(F)F)ccnc1C[S@@](=O)c1nc2ccccc2[nH]1", "note": "[Dexlansoprazole]", "GFP-": 0.956}
{"smiles": "Cc1c(-c2ccccc2)oc2c(C(=O)OCCN3CCCCC3)cccc2c1=O", "note": "[Flavoxate]", "GFP-": 1.1}
{"smiles": "Cn1c(=O)cc(N2CCC[C@@H](N)C2)n(Cc2ccccc2C#N)c1=O", "note": "[Alogliptin]", "GFP-": 0.943}
{"smiles": "NC1(c2ccc(-c3nc4ccn5c(O)nnc5c4cc3-c3ccccc3)cc2)CCC1", "GFP-": 0.82}
{"smiles": "CCOC(=O)c1c(CSc2ccccc2)n(C)c2cc(Br)c(O)c(CN(C)C)c12", "note": "[Arbidol HCl]", "GFP-": 0.933}
{"smiles": "O=C(Nc1ccccc1-c1cn2c(CN3CCNCC3)csc2n1)c1cnc2ccccc2n1", "GFP-": "0.752 and 0.432"}
{"smiles": "C[C@@H]1CN(c2c(F)c(N)c3c(=O)c(C(=O)O)cn(C4CC4)c3c2F)C[C@H](C)N1", "note": "[Sparfloxacin]", "GFP-": 1.02}
{"smiles": "CC1(C)Cc2c(-c3ccccc3)c(-c3ccc(Cl)cc3)c(CC(=O)O)n2C1", "note": "[Licofelone]", "GFP-": 0.892}
{"smiles": "CCN(CC)C(=S)SSC(=S)N(CC)CC", "note": "[Disulfiram]", "GFP-": 0.453}
{"smiles": "C#Cc1cccc(Nc2ncnc3cc(OCCOC)c(OCCOC)cc23)c1", "note": "[Erlotinib]", "GFP-": 0.287}
{"smiles": "Cc1ccc(-n2sc(=O)n(Cc3ccc(F)cc3)c2=O)cc1", "GFP-": 1.1}
{"smiles": "C=C1C(=O)[C@@]23C(CC[C@@H]1[C@H]2O)[C@@]12CO[C@]3(O)[C@@H](O)[C@@H]1C(C)(C)CC[C@@H]2O", "note": "(some centres undefined) [Oridonin]", "GFP-": 0.884}
{"smiles": "Cc1coc2c1C(=O)C(=O)c1c-2ccc2c(C)cccc12", "note": "[Tanshinone I]", "GFP-": 1.03}
{"smiles": "C=C1CC[C@H](O)C/C1=C/C=C1\\CCC[C@]2(C)[C@@H]([C@H](C)CCCC(C)(C)O)CC[C@@H]12", "note": "[Calcidiol]", "GFP-": 1.2}
{"smiles": "C[C@@H]1O[C@@H](O[C@H]2[C@H](Oc3cc(O)c4c(c3)O[C@H](c3ccc(O)cc3)CC4=O)O[C@H](CO)[C@@H](O)[C@@H]2O)[C@H](O)[C@H](O)[C@H]1O", "note": "[Naringin]", "GFP-": 1.1}
{"smiles": "COc1ccc(CNc2nc(N3CCC[C@H]3CO)ncc2C(=O)NCc2ncccn2)cc1Cl", "note": "[Avanafil]", "GFP-": 1.06}
{"smiles": "Sc1ncnc2[nH]cnc12", "note": "[Mercaptopurine]", "GFP-": 1.05}
{"smiles": "Cc1ccc(NC(=O)c2ccc(CN3CCN(C)CC3)cc2)cc1Nc1nccc(-c2cccnc2)n1", "note": "[Imatinib, Imatinib Mesylate]", "GFP-": "1.04 and 0.966"}
{"smiles": "COCC(=O)NC/C=C/c1ccc2ncnc(Nc3ccc(Oc4ccc(C)nc4)c(C)c3)c2c1", "GFP-": 1.06}
{"smiles": "Cn1nc(C(C)(C)C)cc1C(=O)N[C@@H](Cc1cccc(Cl)c1)C(=O)NCC#N", "note": "[Cathepsin Inhibitor 1]", "GFP-": 1.01}
{"smiles": "Cc1c(C(=O)NN2CCCCC2)nn(-c2ccc(Cl)cc2Cl)c1-c1ccc(I)cc1", "GFP-": 1.06}
{"smiles": "Cc1cc(=O)oc2cc(O)ccc12", "note": "[7-hydroxy-4-methyl-2H-chromen-2-one]", "GFP-": 1.08}
{"smiles": "CC1CNc2c(cccc2S(=O)(=O)N[C@@H](CCCN=C(N)N)C(=O)N2CC[C@@H](C)C[C@@H]2C(=O)O)C1", "note": "(some centres undefined) [Argatroban]", "GFP-": 1.09}
{"smiles": "CCn1cc(-c2ccnc3[nH]c(-c4cccc(CN(C)C)c4)cc23)c(-c2ccc(NC(=O)N(C)C)cc2)n1", "GFP-": "0.658 ± 0.17"}
{"smiles": "CC(C)(C)c1nc(-c2cccc(NS(=O)(=O)c3c(F)cccc3F)c2F)c(-c2ccnc(N)n2)s1", "note": "[Dabrafenib]", "GFP-": 0.448}
{"smiles": "Nc1ccccc1NC(=O)c1ccc(CNC(=O)OCc2cccnc2)cc1", "note": "[Entinostat]", "GFP-": "0.641 ± 0.022"}
{"smiles": "O=c1cc(-c2ccccc2)oc2cc(O)cc(O)c12", "note": "[Chrysin]", "GFP-": 0.996}
{"smiles": "Cc1ccnc2c1NC(=O)c1cccnc1N2C1CC1", "note": "[Nevirapine]", "GFP-": 1.06}
{"smiles": "CCO/C(O)=C1\\C(C)=NC(C)=C(C(=O)OC)C1c1cccc(Cl)c1Cl", "note": "(centres undefined) [Felodipine]", "GFP-": 0.531}
{"smiles": "COC(=O)C1=C(C#N)N=C(C)/C(=C(\\O)OC(C)C)C1c1cccc([N+](=O)[O-])c1", "note": "(centres undefined) [Nilvadipine]", "GFP-": 0.683}
{"smiles": "COC[C@H](NC(=O)c1cnc(C)s1)C(=O)N[C@@H](COC)C(=O)N[C@@H](Cc1ccccc1)C(=O)C1(C)CO1", "note": "(some centres undefined) [Oprozomib]", "GFP-": 0.381}
{"smiles": "COc1ccc(-c2nc(N3CCOCC3)c3sc(CN(C)c4ncc(C(=O)NO)cn4)cc3n2)cn1", "note": "[Fimepinostat]", "GFP-": "0.491 ± 0.025"}
{"smiles": "Cc1[nH]c2ccccc2c1CCNCc1ccc(/C=C/C(=O)NO)cc1", "note": "[Panobinostat]", "GFP-": "0.50294 ± 0.0002"}
{"smiles": "C#Cc1cccc(Nc2ncnc3cc4c(cc23)OCCOCCOCCO4)c1", "note": "[Icotinib]", "GFP-": 0.916}
{"smiles": "Cc1ccc(NC(=O)C2(c3ccc4c(c3)OC(F)(F)O4)CC2)nc1-c1cccc(C(=O)O)c1", "note": "[Lumacaftor]", "GFP-": 0.94}
{"smiles": "COc1ccc(-c2ccc3cc(C(=O)O)ccc3c2)cc1C12CC3CC(CC(C3)C1)C2", "note": "[Adapalene]", "GFP-": 1.05}
{"smiles": "COc1cc(-c2cc3ccccc3[nH]2)[nH]c1/C=C1\\N=C(C)C=C1C", "note": "[Obatoclax Mesylate]", "GFP-": 0.249}
{"smiles": "CCCC(C)NC(=O)c1ccc(Cl)c(Cl)c1", "note": "(centres undefined)", "GFP-": 1.14}
{"smiles": "C=C1C(=O)O[C@@H]2/C=C(\\C)CC/C=C(\\C)CC[C@@H]12", "note": "[Costunolide]", "GFP-": 1.1}
{"smiles": "O=C1CCC[C@@H]2[C@H]3CCC[N+]4([O-])CCC[C@@H](CN12)[C@@H]34", "note": "(some centres undefined) [Oxymatrine]", "GFP-": 1.08}
{"smiles": "C[C@]12C=CC(=O)C=C1CC[C@H]1[C@@H]3C[C@@H](O)[C@](O)(C(=O)CO)[C@@]3(C)C[C@H](O)[C@@]12F", "note": "[Triamcinolone]", "GFP-": 0.986}
{"smiles": "Cc1ccc(CNc2ncnc3ccc(-c4ccc(CO)o4)cc23)o1", "GFP-": 0.793}
{"smiles": "Cc1nc(NC(=O)N2CCC[C@H]2C(N)=O)sc1-c1csc(C(C)(C)C)n1", "GFP-": 1.03}
{"smiles": "Cn1cc(C2=C(c3ccc(Cl)cc3Cl)C(=O)NC2=O)c2ccccc21", "GFP-": 0.845}
{"smiles": "C=CCc1cccc(/C=N/NC(=O)CN2CCN(Cc3ccccc3)CC2)c1O", "GFP-": 0.654}
{"smiles": "CC[C@]1(O)C[C@@H]2CN(CCc3c([nH]c4ccccc34)[C@@](C(=O)OC)(c3cc4c(cc3OC)N(C=O)[C@@H]3C45CCN4CC=C[C@](CC)([C@H]45)[C@@H](OC(C)=O)[C@]3(O)C(=O)OC)C2)C1", "note": "(some centres undefined) [Vincristine]", "GFP-": 0.699}
{"smiles": "NS(=O)(=O)c1cc2c(cc1Cl)NCNS2(=O)=O", "note": "[Hydrochlorothiazide]", "GFP-": 1.06}
{"smiles": "Cc1cc(CN2CCN(c3c(Br)cnc4[nH]c(-c5ccc(N6CCN(C)CC6)cc5)nc34)CC2)no1", "GFP-": "0.664 ± 0.17"}
{"smiles": "CC1(C)SC2C(NC(=O)[C@H](NC(=O)N3CCNC3=O)c3ccccc3)C(=O)N2C1C(=O)O", "note": "(some centres undefined) [Azlocillin sodium salt]", "GFP-": 0.956}
{"smiles": "FC(F)c1nc2ccccc2n1-c1nc(N2CCOCC2)nc(N2CCOCC2)n1", "GFP-": 0.711}
{"smiles": "C=CC[N+]1([C@H]2C[C@H]3[C@@H]4CC[C@H]5C[C@H](O)[C@@H](N6CCOCC6)C[C@]5(C)[C@H]4CC[C@]3(C)[C@H]2OC(C)=O)CCCC1", "note": "[Rocuronium]", "GFP-": 0.894}
{"smiles": "C[C@H](NC(=O)[C@@H](O)c1cc(F)cc(F)c1)C(=O)N[C@@H]1C(=O)N(C)c2ccccc2-c2ccccc21", "GFP-": 0.963}
{"smiles": "CC(=O)[C@]1(O)Cc2c(O)c3c(c(O)c2[C@@H](O[C@H]2C[C@H](N)[C@H](O)[C@H](C)O2)C1)C(=O)c1ccccc1C3=O", "note": "[Idarubicin, Idarubicin Hydrochloride]", "GFP-": 0.224}
{"smiles": "Nc1ccccc1NC(=O)c1ccc(CNc2nccc(-c3cccnc3)n2)cc1", "note": "[Mocetinostat]", "GFP-": "0.436 ± 0.22"}
{"smiles": "O=C(O)C(O)Cc1ccc(O)c(O)c1", "note": "(centres undefined) [Sodium Danshensu]", "GFP-": 1.19}
{"smiles": "COc1ccc(-c2ccc3ncc4c(c3c2)n(-c2ccc(N3CCNCC3)c(C(F)(F)F)c2)c(=O)n4C)cn1", "GFP-": 0.4}
{"smiles": "CN1CCCC(n2nc(Cc3ccc(Cl)cc3)c3ccccc3c2=O)CC1", "note": "(centres undefined) [Azelastine, Azelastine Hydrochloride]", "GFP-": 1}
{"smiles": "COc1cc(Nc2ncc(F)c(Nc3ccc4c(n3)N(COP(=O)(O)O)C(=O)C(C)(C)O4)n2)cc(OC)c1OC", "note": "[Fostamatinib]", "GFP-": 0.771}
{"smiles": "O=C(/C=C/c1ccc(CN(CCO)CCc2c[nH]c3ccccc23)cc1)NO", "note": "[Dacinostat]", "GFP-": "0.556 ± 0.066"}
{"smiles": "Cc1c[nH]c(-c2cnc(NCCNc3ccc(C#N)cn3)nc2-c2ccc(Cl)cc2Cl)n1", "GFP-": 1.14}
{"smiles": "CCN(CC)CC#CCOC(=O)C(O)(c1ccccc1)C1CCCCC1", "note": "(centres undefined) [Oxybutynin]", "GFP-": 0.971}
{"smiles": "CCOc1ccc(Cc2cc([C@@H]3O[C@H](CO)[C@@H](O)[C@H](O)[C@H]3O)ccc2Cl)cc1", "note": "[Dapagliflozin]", "GFP-": 1.12}
{"smiles": "CN1CCN(S(=O)(=O)c2ccc(-c3cnc(N)c(C(=O)Nc4cccnc4)n3)cc2)CC1", "GFP-": 0.998}
{"smiles": "NC(=O)N/N=C/c1ccc([N+](=O)[O-])o1", "note": "[Nitrofural]", "GFP-": 0.939}
{"smiles": "CCC[C@@H]1C[C@@H](C(=O)N[C@H](C(C)Cl)[C@H]2O[C@H](SC)[C@H](O)[C@@H](O)[C@H]2O)N(C)C1", "note": "(some centres undefined) [Clindamycin HCl]", "GFP-": "0.865 and 1.15"}
{"smiles": "C#C[C@]1(O)CC[C@H]2[C@@H]3CCc4cc(OC)ccc4[C@H]3CC[C@@]21C", "note": "[Mestranol]", "GFP-": 1.15}
{"smiles": "CCN1CCC[C@H]1CNC(=O)c1cc(S(N)(=O)=O)ccc1OC", "note": "[Levosulpiride]", "GFP-": 0.964}
{"smiles": "CN1CCC(NC(=O)c2cc(-c3c(O)cc(O)cc3Oc3ccc([N+](=O)[O-])cc3)on2)CC1", "GFP-": 1.03}
